Screening data (PubChem BioAssay)
TDP1 inh – qHTS Assay for Inhibitors of Tyrosyl-DNA Phosphodiesterase (TDP1) | Tyrosyl-DNA phosphodiesterase 1 (Homo sapiens), Q9NUW8 | recombinant TDP1, AlphaScreen DNA substrate cleavage | Potency, µM (series often up to 130 µM), inactives show at the highest dose activity change, negative = inhibition, usual class: inhibitors | 350,000 tested, 0.28% active | AID 485290, 2010; also: potency is read from the fitted curve at half-maximal effect; nearly all actives have a fitted effect of over 40% in size
Target sequence (Q9NUW8 whole entry, looked up): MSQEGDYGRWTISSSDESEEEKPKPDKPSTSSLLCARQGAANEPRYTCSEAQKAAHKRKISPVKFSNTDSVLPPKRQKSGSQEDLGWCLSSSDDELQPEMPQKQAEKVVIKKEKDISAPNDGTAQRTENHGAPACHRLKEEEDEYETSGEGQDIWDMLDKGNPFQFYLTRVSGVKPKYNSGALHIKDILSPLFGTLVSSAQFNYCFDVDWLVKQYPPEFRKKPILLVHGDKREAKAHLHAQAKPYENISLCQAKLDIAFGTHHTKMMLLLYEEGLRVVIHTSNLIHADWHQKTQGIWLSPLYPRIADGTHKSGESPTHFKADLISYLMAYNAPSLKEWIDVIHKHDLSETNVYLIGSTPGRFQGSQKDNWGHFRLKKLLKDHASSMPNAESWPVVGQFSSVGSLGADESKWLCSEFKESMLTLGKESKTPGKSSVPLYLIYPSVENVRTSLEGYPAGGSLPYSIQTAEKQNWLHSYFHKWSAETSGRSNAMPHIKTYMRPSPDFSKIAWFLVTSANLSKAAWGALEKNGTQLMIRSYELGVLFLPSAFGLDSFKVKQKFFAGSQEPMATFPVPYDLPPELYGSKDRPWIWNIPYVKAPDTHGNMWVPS
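E. coli-derived human Tdp1, 1 nM final. Cpd preinc 15 min RT; substrate 15 nM final, 5 min RT; AS bead mix 10 ug/ml final, 10 min RT. Signal loss = tyrosine-FITC cleavage. No-enzyme wells = max signal.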
IL-1B inflam inh – qHTS for Inhibitors of Inflammasome Signaling: IL-1-beta AlphaLISA Primary Screen; 360,000 tested, 4.7% active; AID 743279, 2014; activity change, % at 57.5 µM; THP-1 LPS/ATP IL-1B secretion, AlphaLISA, 16 h; hits give low values; in the data active = activity change below about -50%; inconclusive = mostly about -30% to -49%
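THP-1 cells pretreated 1 hr with compounds (up to 57.5 uM final), then stimulated with LPS (250 ng/mL final) plus ATP (1.25 mM final); secreted IL-1B measured by AlphaLISA after 16 hr, decreased signal indicating inhibition.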
DT40 TDP1 CPT – qHTS for Inhibitors of human tyrosyl-DNA phosphodiesterase 1 (TDP1): qHTS in cells in presence of CPT; chicken DT40 Tdp1-/-;hTDP1 cells + 20 nM CPT, ATP luminescence, 48 h; 420,000 tested, 12% active; Potency, µM (titrated, usually from 46.2 µM), inactives show at the top dose activity change, negative = growth inhibition, most hits filed as inhibitors; also: potency is read from the fitted curve at half-maximal effect; nearly all actives have a fitted effect of over 55% in size
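Chicken DT40 Tdp1-/- cells complemented with human TDP1, 400 cells/well, exposed to compounds plus 20 nM camptothecin for at least 48 h at 37 C; viability read as ATP content by CellTiter-Glo luminescence.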
Giardia killer – Small Molecules that selectively kill Giardia lamblia: qHTS; Giardia lamblia trophozoite viability; activity change, % at 7.66 µM, hits read low; 340,000 tested, 0.15% active; AID 540267, 2011; in the data active = activity change below about -80%; inconclusive = between about -30% and that limit;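 also: parasites exposed to compound for two days anaerobically before the ATP read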
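Media and compound were dispensed first, then trophozoites at 100 cells/well; plates sat 48 hrs at 37 deg C without oxygen before ATP luminescence reagent was added and read after 15-30 min at room temperature.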
TDP1 cell noCPT – qHTS for Inhibitors of human tyrosyl-DNA phosphodiesterase 1 (TDP1): qHTS in cells in absence of CPT. Potency, µM (series often up to 46.2 µM), without a hit: top-dose activity change, negative = growth inhibition, actives largely listed as inhibitors. DT40 Tdp1-/- hTDP1 cells, no CPT, ATP luminescence, 48 h. 420,000 tested, 15% active. AID 686978, 2013; also: potency is read from the fitted curve at half-maximal effect; nearly all actives have a fitted effect of over 55% in size
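Seeded 400 DT40-hTDP1 cells/well (vehicle DMSO, no 20 nM CPT); pinned compounds; ≥48 hr at 37 °C; CellTiter-Glo luminescence as viability measure.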
ELG1 repair inh – qHTS screen for small molecules that inhibit ELG1-dependent DNA repair in human embryonic kidney (HEK293T) cells expressing luciferase-tagged ELG1; HEK293T ELG1-luciferase reporter, luminescence, 16 h; DNA damage induced by 5-fluorouridine; Potency, µM (highest dose often 46.1 µM), without a hit: at the top dose activity change, negative = inhibition, usual class: inhibitors; AID 504467, 2011; 330,000 tested, 2.3% active; also: potency is read from the fitted curve at half-maximal effect; nearly all actives have a fitted effect of over 55% in size
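HEK293T cells expressing luciferase-tagged ELG1 (2,000/well) received 5-Fluorouridine plus compound or DMSO for 16 hr at 37 °C. Luciferase was read by ONE-Glo luminescence after 30 min at room temperature.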
Active calls of the source: *; ? = inconclusive; . = no result given; ! = not confirmed by another sample; [ ] = remark or other dose. An excerpt weighted towards active compounds, which were near 19% of everything screened. Unless noted, calls follow the shape of the dose curve; as a rule, active = well fitted curve in the direction sought with a large enough effect; inconclusive = small, poorly fitted or top-dose-only effect, or another doubt; inactive = no such curve, though single readings can be large; an effect the other way counts as inactive or inconclusive. % is scaled to controls: 0 for no effect and ±100 for the full control effect.

SMILES	TDP1 inh	IL-1B inflam inh	DT40 TDP1 CPT	Giardia killer	TDP1 cell noCPT	ELG1 repair inh
CCOC(=O)c1ncn2c1CN(C)C(=O)c1cc(N=[N+]=[N-])ccc1-2	9.9%	.	.	.	.	.
COc1ccccc1CN1CCN(Cc2ccc(Cl)cc2)CC1	-2.5%	-2.7	-19.8%	11.4	20.6µM*	-22.1%
COc1ccc(C[C@@H]2c3cc(O)c(OC)cc3CCN2C)cc1O	2.6%	7.2	-22.4%	33.9	0.4%	4.5%
CCOP(=O)(Nc1ccc2c(c1)C(=NNC(N)=S)c1ccccc1-2)OCC	.	0.0	18.4µM*	7.9	9.2µM*	.
COC(=O)C1=C(c2ccc(Cl)c(C(F)(F)F)c2)C[C@@H]2CC[C@H]1N2C(=O)N1CCOCC1	0.5%	-1.1	6.51µM*	-12.2	4.61µM*	-13.4%
CC(C)C(=O)c1cn(Cc2ccc(C#N)cc2)c2ccccc12	-9.1%[56.1 µM]	-10.0	29.1µM*	-0.3	?	18.4µM*
O=[N+]([O-])c1oc2ccc3ccccc3c2c1CCO	.	31.8	0.411µM*	-94.8*	0.517µM*	.
O=C(NCc1ccccc1)c1cccn(Cc2ccccc2)c1=O	.	13.7	?	-4.1	?	-29.2%
Cc1cccc(CN2CCCC(C(=O)c3ccc(C(F)(F)F)cc3)C2)n1 (stereo not given)	-1.2%	17.2	?	-16.0	18.4µM*	-11.0%
COc1cccc(C2SCC(=O)Nc3c2c(C)nn3-c2ccc(C)c(Cl)c2)c1OC (stereo not given)	8.6%	.	20.6µM*	.	20.6µM*	.
O=C(Nc1ccc2oc(-c3cccnc3)nc2c1)c1ccc(-c2cccc(Cl)c2)o1	.	.	-78.0%	.	7.31µM*	.
CN1C(=O)/C(=C\c2ccc(Br)s2)C(=O)NC1=S	1.7%	-99.2*	?	-12.5	16.4µM*	25.1%
COc1ccc(N2C(=O)/C(=C/c3ccc(C)o3)C(=O)NC2=S)c(OC)c1	.	8.6	20.6µM*	-7.1	?	?
ClCCN(CCCl)c1ccc(-n2cnc3c(Cl)ncnc32)cc1	.	-96.0*	6.51µM*	-7.6	6.51µM*	.
O=C(c1ccccc1F)c1cn(CC(=O)N2CCOCC2)c2ccccc12	0.0%	-12.8	-23.4%	4.9	-4.5%	1.7%
O=C(OC1Cc2c(O)cc(O)cc2OC1c1cc(O)c(O)c(O)c1)c1cc(O)c(O)c(O)c1 (stereo not given)	.	.	-11.4%	.	?	.
COC(C)(C)C	12.1%	.	.	.	.	.
O=C(c1ccc(C(F)(F)F)cc1)C1CCCN(C2CCSCC2)C1 (stereo not given)	0.0%	-8.5	?	-2.3	?	-14.0%
CC(C)CC(NP(=O)(O)O[C@@H]1O[C@@H](C)[C@H](O)[C@@H](O)[C@H]1O)C(=O)NC(Cc1c[nH]c2ccccc12)C(=O)O (stereo not given in full)	6.9%[56.1 µM]	.	.	.	.	.
CCCCNC(=O)C1CCCN(Cc2nc(-c3ccc(Cl)cc3)oc2C)C1 (stereo not given)	5.8%	.	6.51µM*	.	4.11µM*	.
O=c1[nH]c(=O)n(CCC2=CCCCC2)c(O)c1C=NC1CCN(Cc2ccccc2)CC1	-1.0%	?	14.6µM*	-10.4	16.4µM*	?
Cc1cc(/C=C2\C(=O)NC(=O)N(c3ccc(F)cc3)C2=O)c(C)n1-c1cccc(C(=O)O)c1	0.0%	2.6	5.5%	-8.7	12.3%	4.9%
CCOC(=O)C1CCCN(Cc2ccc(-c3ccccc3)cc2)C1 (stereo not given)	.	-9.0	?	-5.0	?	?
c1cc(N2CCCC3(CCNCC3)C2)ccn1	.	.	9.2µM*	.	9.2µM*	.
O=C(c1ccccc1F)c1cn(CC(=O)N2CCCC2)c2ccccc12	7.0%	5.8	?	16.0	16.4µM*	24.3%
SMILES	TDP1 inh	IL-1B inflam inh	DT40 TDP1 CPT	Giardia killer	TDP1 cell noCPT	ELG1 repair inh
O=C1NC(=S)NC(=O)C1=Cc1c(Cl)cccc1Cl	.	-98.6*	10.3µM*	-7.4	16.4µM*	.
O=C1NC(=O)C(=O)C(=O)N1	4.9%[56.1 µM]	.	?	.	-9.3%	.
COc1ccc(-n2nnnc2C(c2cccc3ccccc23)N2CCC3(CC2)C(=O)NCN3c2ccccc2)cc1 (stereo not given)	.	?	-92.6%	.	9.2µM*	.
COP(=O)(OC)C(NS(=O)(=O)c1ccccc1)C(Cl)(Cl)Cl (stereo not given)	6.0%	14.6	16.1%	5.2	11.4%	12.2%
O=C1CC(N2CCC(n3c(=O)[nH]c4ccccc43)CC2)C(=O)N1Cc1ccccc1 (stereo not given)	6.6%	-12.4	-3.8%	2.2	-9.9%	?
O=C(Nc1cccc2ccccc12)N1Cc2ccccc2-n2nncc2C1	.	24.9	-27.1%	.	?	.
COc1ccc(OC)c(CN2C(=O)c3ccccc3C2c2nnnn2-c2c(C)cccc2C)c1 (stereo not given)	.	-0.9	?	.	?	.
CNNC	1.0%[56.1 µM]	.	-24.8%	.	-1.1%	.
N#CC(C#N)=NNc1ccc(OC(F)(F)F)cc1	21.9%	.	1.12µM*	.	1.12µM*	.
CCOC(=O)[C@]12Cc3cc(Cl)ccc3[C@H]1N(CC(=O)OC)C(=O)c1ccccc12	.	.	9.2µM*	.	4.11µM*	.
CCOP(=S)(OCC)Oc1nc(Cl)c(Cl)cc1Cl	50.1µM*!	0.0	0.2%	10.7	-4.2%	9.5%
COC(=O)C1=C(c2ccc(-c3ccccc3)c(F)c2)C[C@@H]2CC[C@H]1N2C(=O)NC1CC1	1.2%	?	4.11µM*	7.3	9.2µM*	4.5%
O=C(Cc1c[nH]c2ccccc12)NNCc1ccc(N(CCCl)CCCl)cc1	.	15.6	0.517µM*	-17.4	0.92µM*	.
